In paper PMC7862700, “An all-to-all approach to the identification of sequence-specific readers for epigenetic DNA modifications on cytosine”:

Legend:
Test in all cases: DAPPL (digital affinity profiling via proximity ligation, sequencing); 10 mM Tris-HCl pH 7.5, 50 mM NaCl, 1 mM DTT, 4% glycerol, room temperature, 30 min; GST-TFs on glutathione beads, 16-mer random dsDNA library, 0.1% formaldehyde crosslink after washing; high values mean tight binding
[1] = target: T1, FEV (Homo sapiens, UniProt Q99581 1-238); conditions: protein: recombinant; tags: N-terminal GST; dsDNA, one strand shown
T1 sequence: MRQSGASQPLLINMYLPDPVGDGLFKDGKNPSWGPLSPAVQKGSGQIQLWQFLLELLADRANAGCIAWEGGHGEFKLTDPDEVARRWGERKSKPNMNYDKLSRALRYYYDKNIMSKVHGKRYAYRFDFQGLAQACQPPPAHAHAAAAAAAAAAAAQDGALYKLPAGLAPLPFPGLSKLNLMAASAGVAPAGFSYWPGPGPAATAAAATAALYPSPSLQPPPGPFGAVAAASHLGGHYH
Outline: (§1)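 Each value of binding signal is a hexamer's read frequency for a factor divided by the same hexamer's frequency in the tag-only sample. Barcoded, bead-captured GST fusions of human transcription factors made in yeast were pooled with that sample and incubated with 200 nmole of a random double-stranded 16-mer DNA library in Tris/NaCl/DTT/glycerol buffer at room temperature for 30 min. Washing, 0.1% formaldehyde crosslinking, proximity ligation, PCR and Illumina NextSeq500 sequencing followed.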

[2] = target: ETV5 (Homo sapiens, UniProt P41161 1-510); conditions: protein: recombinant; tags: N-terminal GST; dsDNA, one strand shown
Outline: as §1

[3] = target: HSF1 (Homo sapiens, UniProt Q00613 1-529); conditions: protein: recombinant; tags: N-terminal GST; chain copies: 3; dsDNA, one strand shown
Outline: as §1

[4] = target: T2, SPIC (Homo sapiens, UniProt Q8N5J4 1-248); conditions: protein: recombinant; tags: N-terminal GST; dsDNA, one strand shown
T2 sequence: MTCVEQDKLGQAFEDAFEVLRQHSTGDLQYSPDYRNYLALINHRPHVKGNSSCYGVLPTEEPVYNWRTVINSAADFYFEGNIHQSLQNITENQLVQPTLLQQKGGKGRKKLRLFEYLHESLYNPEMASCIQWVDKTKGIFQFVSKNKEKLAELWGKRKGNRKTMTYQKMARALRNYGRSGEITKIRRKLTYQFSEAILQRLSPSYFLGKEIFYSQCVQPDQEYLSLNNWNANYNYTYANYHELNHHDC
Outline: as §1

[5] = target: ELF4 (Homo sapiens, UniProt Q99607 1-663); conditions: protein: recombinant; tags: N-terminal GST; dsDNA, one strand shown
Outline: as §1

[6] = target: T3, ELK4 (Homo sapiens, UniProt P28324-2 1-405); conditions: protein: recombinant; tags: N-terminal GST; dsDNA, one strand shown
T3 sequence: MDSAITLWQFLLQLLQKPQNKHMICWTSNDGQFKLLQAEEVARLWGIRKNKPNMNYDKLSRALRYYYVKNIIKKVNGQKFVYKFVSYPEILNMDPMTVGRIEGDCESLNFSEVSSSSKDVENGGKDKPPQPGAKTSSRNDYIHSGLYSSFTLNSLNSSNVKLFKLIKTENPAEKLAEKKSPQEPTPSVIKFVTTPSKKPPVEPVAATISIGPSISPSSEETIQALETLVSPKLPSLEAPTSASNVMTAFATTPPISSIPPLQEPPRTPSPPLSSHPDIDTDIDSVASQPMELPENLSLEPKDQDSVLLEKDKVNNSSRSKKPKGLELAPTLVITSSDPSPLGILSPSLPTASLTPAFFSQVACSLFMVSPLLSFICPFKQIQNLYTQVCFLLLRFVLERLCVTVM
Outline: as §1

[7] = target: T4, ETV2 (Homo sapiens, UniProt O00321 1-342); conditions: protein: recombinant; tags: N-terminal GST; dsDNA, one strand shown
T4 sequence: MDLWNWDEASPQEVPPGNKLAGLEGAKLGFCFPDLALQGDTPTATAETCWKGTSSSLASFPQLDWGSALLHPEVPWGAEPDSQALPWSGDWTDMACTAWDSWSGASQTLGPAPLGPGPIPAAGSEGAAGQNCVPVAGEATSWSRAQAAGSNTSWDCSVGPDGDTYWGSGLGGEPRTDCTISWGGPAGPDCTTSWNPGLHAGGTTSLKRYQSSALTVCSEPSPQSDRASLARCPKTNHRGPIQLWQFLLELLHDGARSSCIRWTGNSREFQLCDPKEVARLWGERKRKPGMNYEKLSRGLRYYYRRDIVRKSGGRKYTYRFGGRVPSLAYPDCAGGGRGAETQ
Outline: as §1

[8] = target: T5, ELF3 (Homo sapiens, UniProt P78545 1-371); conditions: protein: recombinant; tags: N-terminal GST; dsDNA, one strand shown
T5 sequence: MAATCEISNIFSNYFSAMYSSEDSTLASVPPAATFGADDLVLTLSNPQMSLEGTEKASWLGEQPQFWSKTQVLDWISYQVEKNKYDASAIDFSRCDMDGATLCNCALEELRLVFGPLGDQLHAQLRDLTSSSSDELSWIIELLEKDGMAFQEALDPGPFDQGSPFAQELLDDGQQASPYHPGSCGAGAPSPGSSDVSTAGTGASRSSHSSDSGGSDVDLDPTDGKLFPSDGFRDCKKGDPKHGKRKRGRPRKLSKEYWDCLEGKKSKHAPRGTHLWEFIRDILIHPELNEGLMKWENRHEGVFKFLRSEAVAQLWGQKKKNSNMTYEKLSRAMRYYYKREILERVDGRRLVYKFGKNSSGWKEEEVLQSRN
Outline: as §1

[9] = target: CRX (Homo sapiens, UniProt O43186 1-299); conditions: protein: recombinant; tags: N-terminal GST; dsDNA, one strand shown
Outline: as §1

[10] = target: ETV1 (Homo sapiens, UniProt P50549 1-477); conditions: protein: recombinant; tags: N-terminal GST; dsDNA, one strand shown
Outline: as §1

[11] = target: T6, ERF (Homo sapiens, UniProt P50548 1-548); conditions: protein: recombinant; tags: N-terminal GST; dsDNA, one strand shown
T6 sequence: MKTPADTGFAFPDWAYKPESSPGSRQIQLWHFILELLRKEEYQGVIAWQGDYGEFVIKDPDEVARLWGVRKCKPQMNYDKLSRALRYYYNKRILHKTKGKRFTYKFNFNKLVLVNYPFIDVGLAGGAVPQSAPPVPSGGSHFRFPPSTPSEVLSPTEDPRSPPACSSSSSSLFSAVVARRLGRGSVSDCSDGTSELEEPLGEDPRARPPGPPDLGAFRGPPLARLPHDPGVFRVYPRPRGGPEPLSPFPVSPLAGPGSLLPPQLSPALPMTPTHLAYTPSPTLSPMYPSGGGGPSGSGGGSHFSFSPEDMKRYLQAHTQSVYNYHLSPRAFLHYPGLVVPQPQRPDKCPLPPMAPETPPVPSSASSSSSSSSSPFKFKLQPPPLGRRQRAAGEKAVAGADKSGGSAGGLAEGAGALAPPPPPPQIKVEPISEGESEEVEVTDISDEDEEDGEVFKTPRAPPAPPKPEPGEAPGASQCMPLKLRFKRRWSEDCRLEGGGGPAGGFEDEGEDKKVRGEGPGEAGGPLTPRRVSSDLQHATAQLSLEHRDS
Outline: as §1

[12] = target: T7, ETV3L (Homo sapiens, UniProt Q6ZN32 1-361); conditions: protein: recombinant; tags: N-terminal GST; dsDNA, one strand shown
T7 sequence: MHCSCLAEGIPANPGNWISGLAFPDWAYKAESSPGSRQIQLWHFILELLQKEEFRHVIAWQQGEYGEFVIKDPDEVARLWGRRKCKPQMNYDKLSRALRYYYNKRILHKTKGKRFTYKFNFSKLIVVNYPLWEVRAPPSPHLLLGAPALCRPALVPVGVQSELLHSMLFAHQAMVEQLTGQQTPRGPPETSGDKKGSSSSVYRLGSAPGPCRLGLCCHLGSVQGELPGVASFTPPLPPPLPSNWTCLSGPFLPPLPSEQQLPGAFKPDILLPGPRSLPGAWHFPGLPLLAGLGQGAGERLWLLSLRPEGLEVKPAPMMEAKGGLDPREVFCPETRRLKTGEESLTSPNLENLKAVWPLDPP
Outline: as §1

[13] = target: T8, ETS2 (Homo sapiens, UniProt P15036 1-469); conditions: protein: recombinant; tags: N-terminal GST; dsDNA, one strand shown
T8 sequence: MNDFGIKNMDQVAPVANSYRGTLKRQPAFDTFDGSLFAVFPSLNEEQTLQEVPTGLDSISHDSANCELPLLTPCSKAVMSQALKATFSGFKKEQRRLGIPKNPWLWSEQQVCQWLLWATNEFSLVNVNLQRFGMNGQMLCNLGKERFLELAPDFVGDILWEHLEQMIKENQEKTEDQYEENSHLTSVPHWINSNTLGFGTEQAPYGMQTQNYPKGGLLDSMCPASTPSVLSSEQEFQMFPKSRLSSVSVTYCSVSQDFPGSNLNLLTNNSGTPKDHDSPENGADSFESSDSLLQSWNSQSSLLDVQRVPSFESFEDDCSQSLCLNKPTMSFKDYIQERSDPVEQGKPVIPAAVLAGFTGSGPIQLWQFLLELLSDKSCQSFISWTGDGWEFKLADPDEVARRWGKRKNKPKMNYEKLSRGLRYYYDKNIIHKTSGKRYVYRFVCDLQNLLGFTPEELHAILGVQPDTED
Outline: as §1

[14] = target: T9, SPDEF (Homo sapiens, UniProt O95238 1-335); conditions: protein: recombinant; tags: N-terminal GST; dsDNA, one strand shown
T9 sequence: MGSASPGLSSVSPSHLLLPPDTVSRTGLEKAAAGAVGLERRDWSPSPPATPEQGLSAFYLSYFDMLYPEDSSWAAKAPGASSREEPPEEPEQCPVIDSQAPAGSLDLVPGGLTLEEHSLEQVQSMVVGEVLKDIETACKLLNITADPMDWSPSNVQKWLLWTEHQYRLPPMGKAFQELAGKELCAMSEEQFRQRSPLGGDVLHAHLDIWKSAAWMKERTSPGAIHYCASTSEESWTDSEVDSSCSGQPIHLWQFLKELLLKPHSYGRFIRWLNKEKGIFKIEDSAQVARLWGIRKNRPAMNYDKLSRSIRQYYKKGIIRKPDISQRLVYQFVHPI
Outline: as §1

[15] = target: T10, ETV7 (Homo sapiens, UniProt Q9Y603 1-341); conditions: protein: recombinant; tags: N-terminal GST; dsDNA, one strand shown
T10 sequence: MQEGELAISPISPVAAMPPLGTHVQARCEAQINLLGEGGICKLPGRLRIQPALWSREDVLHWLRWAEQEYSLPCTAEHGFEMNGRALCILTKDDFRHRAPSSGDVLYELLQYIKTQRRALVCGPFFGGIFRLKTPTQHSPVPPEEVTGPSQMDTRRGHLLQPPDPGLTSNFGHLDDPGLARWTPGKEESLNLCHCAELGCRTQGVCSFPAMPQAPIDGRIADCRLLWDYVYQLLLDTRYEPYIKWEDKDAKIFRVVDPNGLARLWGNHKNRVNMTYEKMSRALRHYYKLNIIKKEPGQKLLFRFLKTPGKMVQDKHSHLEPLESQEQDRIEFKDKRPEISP
Outline: as §1

[16] = target: T11, ELF5 (Homo sapiens, UniProt Q9UKW6-2 1-255); conditions: protein: recombinant; tags: N-terminal GST; dsDNA, one strand shown
T11 sequence: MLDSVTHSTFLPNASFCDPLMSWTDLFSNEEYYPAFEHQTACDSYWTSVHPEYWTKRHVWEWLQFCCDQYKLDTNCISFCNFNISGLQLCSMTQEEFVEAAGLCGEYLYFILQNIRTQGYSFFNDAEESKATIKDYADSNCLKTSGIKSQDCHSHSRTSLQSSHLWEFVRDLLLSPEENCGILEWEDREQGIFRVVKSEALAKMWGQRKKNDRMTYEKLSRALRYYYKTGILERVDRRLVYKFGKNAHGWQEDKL
Outline: as §1

[17] = target: T12, ETV3 (Homo sapiens, UniProt P41162-2 1-143); conditions: protein: recombinant; tags: N-terminal GST; dsDNA, one strand shown
T12 sequence: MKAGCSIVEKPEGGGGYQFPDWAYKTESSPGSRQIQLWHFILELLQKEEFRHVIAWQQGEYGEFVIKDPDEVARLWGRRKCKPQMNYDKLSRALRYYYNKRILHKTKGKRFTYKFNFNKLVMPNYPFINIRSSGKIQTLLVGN
Outline: as §1

[18] = target: ETV6 (Homo sapiens, UniProt P41212 1-452); conditions: protein: recombinant; tags: N-terminal GST; dsDNA, one strand shown
Outline: as §1

Chain of ETV1 (P50549 whole entry): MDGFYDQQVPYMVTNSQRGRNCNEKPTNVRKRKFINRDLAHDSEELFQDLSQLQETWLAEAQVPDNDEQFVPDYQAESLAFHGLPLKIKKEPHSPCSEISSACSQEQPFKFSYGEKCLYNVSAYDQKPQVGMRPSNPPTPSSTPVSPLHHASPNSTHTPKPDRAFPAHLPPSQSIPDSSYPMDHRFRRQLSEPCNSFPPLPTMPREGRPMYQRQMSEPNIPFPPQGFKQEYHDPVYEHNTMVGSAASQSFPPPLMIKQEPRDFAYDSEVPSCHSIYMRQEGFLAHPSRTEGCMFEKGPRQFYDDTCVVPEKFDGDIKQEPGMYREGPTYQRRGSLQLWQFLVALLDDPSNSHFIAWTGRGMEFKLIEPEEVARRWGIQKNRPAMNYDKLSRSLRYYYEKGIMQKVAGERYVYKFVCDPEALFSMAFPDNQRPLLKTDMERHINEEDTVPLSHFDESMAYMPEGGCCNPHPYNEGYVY
Chain of ELF4 (Q99607 whole entry): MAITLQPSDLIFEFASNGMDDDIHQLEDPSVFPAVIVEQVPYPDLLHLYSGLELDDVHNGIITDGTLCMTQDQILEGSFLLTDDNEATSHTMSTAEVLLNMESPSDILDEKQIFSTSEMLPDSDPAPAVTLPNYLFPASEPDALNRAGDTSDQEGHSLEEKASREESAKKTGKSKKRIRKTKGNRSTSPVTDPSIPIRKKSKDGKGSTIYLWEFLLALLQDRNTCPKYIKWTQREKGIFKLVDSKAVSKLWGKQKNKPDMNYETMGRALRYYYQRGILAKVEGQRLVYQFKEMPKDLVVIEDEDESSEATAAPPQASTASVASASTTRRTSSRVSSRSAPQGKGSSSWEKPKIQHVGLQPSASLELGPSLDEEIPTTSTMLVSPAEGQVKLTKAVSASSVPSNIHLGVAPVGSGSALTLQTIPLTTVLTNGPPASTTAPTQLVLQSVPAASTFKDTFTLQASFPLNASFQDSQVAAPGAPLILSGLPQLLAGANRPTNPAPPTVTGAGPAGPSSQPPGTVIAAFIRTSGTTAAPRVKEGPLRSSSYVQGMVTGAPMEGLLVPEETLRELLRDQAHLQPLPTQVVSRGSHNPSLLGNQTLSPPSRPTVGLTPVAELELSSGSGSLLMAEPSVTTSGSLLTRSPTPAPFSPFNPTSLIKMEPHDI
Chain of HSF1 (Q00613 whole entry): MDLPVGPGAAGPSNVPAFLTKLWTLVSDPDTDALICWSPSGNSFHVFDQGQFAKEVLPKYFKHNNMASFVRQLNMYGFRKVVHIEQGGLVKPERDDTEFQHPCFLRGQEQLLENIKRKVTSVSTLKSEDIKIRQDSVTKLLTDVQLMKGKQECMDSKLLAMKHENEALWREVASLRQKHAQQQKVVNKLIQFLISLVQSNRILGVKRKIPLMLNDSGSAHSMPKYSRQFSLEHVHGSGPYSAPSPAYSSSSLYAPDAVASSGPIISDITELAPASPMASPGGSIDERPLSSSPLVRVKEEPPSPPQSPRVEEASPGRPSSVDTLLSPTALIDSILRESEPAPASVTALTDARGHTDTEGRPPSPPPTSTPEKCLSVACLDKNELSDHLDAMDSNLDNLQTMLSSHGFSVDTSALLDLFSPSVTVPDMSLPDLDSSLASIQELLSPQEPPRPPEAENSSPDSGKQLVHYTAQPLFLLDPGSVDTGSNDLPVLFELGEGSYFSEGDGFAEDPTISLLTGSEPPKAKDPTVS
Chain of CRX (O43186 whole entry): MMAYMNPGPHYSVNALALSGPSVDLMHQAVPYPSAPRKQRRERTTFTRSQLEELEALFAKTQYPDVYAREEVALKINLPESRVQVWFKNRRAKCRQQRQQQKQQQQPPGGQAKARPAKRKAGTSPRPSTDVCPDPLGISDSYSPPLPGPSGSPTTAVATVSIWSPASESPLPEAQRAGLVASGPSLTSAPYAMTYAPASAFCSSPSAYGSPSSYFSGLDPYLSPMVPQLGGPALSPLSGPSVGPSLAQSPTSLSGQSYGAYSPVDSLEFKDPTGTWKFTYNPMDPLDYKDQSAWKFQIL
Chain of ETV5 (P41161 whole entry): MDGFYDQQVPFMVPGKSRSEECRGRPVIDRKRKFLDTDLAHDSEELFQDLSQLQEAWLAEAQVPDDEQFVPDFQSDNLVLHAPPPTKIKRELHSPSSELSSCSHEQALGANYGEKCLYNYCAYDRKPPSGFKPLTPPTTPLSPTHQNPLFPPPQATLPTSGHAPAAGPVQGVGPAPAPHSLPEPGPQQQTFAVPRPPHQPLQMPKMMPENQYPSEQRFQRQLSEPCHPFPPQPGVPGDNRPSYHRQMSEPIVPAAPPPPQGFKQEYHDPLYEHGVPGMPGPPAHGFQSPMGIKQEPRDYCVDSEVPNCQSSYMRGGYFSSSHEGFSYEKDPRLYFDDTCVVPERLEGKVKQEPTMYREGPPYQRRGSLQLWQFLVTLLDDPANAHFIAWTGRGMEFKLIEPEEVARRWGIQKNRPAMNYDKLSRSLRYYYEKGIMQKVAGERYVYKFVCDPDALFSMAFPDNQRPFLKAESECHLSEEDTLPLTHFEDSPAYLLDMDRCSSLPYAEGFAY
Chain of ETV6 (P41212 whole entry): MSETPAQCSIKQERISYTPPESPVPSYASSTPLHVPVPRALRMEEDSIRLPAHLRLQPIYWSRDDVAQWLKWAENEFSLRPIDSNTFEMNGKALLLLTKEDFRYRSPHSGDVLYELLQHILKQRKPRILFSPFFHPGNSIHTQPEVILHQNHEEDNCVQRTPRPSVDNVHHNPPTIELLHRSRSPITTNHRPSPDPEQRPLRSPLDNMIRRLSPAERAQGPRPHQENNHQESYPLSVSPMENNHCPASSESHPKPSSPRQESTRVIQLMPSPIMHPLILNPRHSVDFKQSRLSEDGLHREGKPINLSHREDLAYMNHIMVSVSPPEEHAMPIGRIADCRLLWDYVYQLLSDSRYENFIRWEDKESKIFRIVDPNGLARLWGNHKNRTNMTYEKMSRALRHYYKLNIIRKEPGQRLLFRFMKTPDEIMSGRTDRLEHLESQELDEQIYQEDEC

TATACG
binding signal [1]: 1.18 fold enrichment (6-mer frequency, TF over GST control)
binding signal [2]: 1.25 fold enrichment (6-mer frequency, TF over GST control)
binding signal [3]: 1.27 fold enrichment (6-mer frequency, TF over GST control)
binding signal [4]: 1.1 fold enrichment (6-mer frequency, TF over GST control)
binding signal [5]: 1.31 fold enrichment (6-mer frequency, TF over GST control)
binding signal [6]: 1.14 fold enrichment (6-mer frequency, TF over GST control)
binding signal [7]: 1.15 fold enrichment (6-mer frequency, TF over GST control)
binding signal [8]: 1.26 fold enrichment (6-mer frequency, TF over GST control)
binding signal [9]: 1.39 fold enrichment (6-mer frequency, TF over GST control)
binding signal [10]: 1.32 fold enrichment (6-mer frequency, TF over GST control)
binding signal [11]: 1.39 fold enrichment (6-mer frequency, TF over GST control)
binding signal [12]: 1.15 fold enrichment (6-mer frequency, TF over GST control)
binding signal [13]: 1.37 fold enrichment (6-mer frequency, TF over GST control)
binding signal [14]: 1.39 fold enrichment (6-mer frequency, TF over GST control)
binding signal [15]: 1.39 fold enrichment (6-mer frequency, TF over GST control)
binding signal [16]: 1.35 fold enrichment (6-mer frequency, TF over GST control)
binding signal [17]: 1.3 fold enrichment (6-mer frequency, TF over GST control)
binding signal [18]: 1.23 fold enrichment (6-mer frequency, TF over GST control)
